Test results: PubChem BioAssay (NCATS)
Records with an inconclusive call do not appear. Activity calls are given as the source filed them. The call rests on the fitted dose curve; in most records, active means well fitted curve in the direction sought with a large enough effect; inconclusive means small, poorly fitted or top-dose-only effect, or another doubt; inactive means no such curve, though single readings can be large; an effect the other way counts as inactive or inconclusive.

Legend:
[1] = target: Protein phosphatase 1D (Homo sapiens) (UniProt O15297); assay: RapidFire Mass Spectrometry qHTS Assay for Modulators of WT P53-Induced Phosphatase 1 (WIP1) (AID 1347424);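 further: amount of dephosphorylated VEPPL-S-QETFS peptide product formed by WIP1; series mostly up to about 63 µM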
Procedure, shortened: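 WIP1 (10 nM final) was preincubated 1 h at room temperature with compounds in Tris-HCl pH 7.5, 30 mM MgCl2, TCEP, EGTA, BSA; 2 uM VEPPL-pS-QETFS phosphopeptide was added for 5 min, quenched with formic acid, and dephosphorylated product quantified by RapidFire MS.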

[2] = target: Protein phosphatase 1D (Homo sapiens) (UniProt O15297); assay: Rhodamine-PBP qHTS Assay for Modulators of WT P53-Induced Phosphatase 1 (WIP1) (AID 1347425)
Procedure, shortened: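 Steps: enzyme with Rh-PBP sensor and compounds, room-temperature incubation of 1 hr, baseline read, addition of VEPPL-pS-QETFS (10 uM final), kinetic fluorescence reads at 525/598 nm. Activity equals final minus baseline signal.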

[3] = Primary qHTS for inhibitors of La Crosse Virus (LACV) - induced cell death in SH-SY5Y cells (AID 1508616);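 further: top concentration of the series differs between compounds; higher means more rescue of cells from virus-induced death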
Procedure, shortened: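 SH-SY5Y cells (6000/well) plated 24 h, then given compounds by pin transfer and LACV at 0.01 MOI for 6 days at 37C. Viability measured by ATPLite luminescence, normalized to infected DMSO and uninfected DMSO.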

[4] = target: Calcium and integrin-binding protein 1 (Homo sapiens) (UniProt Q99828); assay: Primary qHTS for Identification of Calcium Integrin Binding Protein 1 (CIB1) Competitor (AID 1508620);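 further: GST tagged CIB1 binding a fluorescein labelled alphaIIb integrin peptide tracer; top concentration of the series differs between compounds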
Procedure, shortened: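 Fluorescence polarization competition: CIB1-GST (1 uM final) preincubated with compound 15 min at room temperature, then FITC-labeled alphaIIb peptide (100 nM final) added for another 15 min. Polarization read at Ex 480/Em 540.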

Measured: Potency

Protein phosphatase 1D (Homo sapiens), sequence (O15297 whole entry, looked up): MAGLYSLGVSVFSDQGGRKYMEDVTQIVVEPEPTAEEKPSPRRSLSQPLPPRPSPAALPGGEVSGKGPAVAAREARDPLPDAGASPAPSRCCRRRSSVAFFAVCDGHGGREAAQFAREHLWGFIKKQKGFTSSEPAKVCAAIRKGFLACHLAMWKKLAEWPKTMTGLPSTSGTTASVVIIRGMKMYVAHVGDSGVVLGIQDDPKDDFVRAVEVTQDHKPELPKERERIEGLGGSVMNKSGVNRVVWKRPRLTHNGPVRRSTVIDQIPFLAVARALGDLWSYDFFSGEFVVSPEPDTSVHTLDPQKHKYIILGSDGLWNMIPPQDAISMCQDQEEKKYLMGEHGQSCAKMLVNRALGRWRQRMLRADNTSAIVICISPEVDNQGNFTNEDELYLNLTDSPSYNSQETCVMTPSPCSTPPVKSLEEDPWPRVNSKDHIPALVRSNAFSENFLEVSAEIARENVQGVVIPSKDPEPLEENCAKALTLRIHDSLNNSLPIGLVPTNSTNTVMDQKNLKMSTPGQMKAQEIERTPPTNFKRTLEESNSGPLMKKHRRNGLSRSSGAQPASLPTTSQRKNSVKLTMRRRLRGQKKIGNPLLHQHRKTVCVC
Calcium and integrin-binding protein 1 (Homo sapiens), sequence (Q99828 whole entry, looked up): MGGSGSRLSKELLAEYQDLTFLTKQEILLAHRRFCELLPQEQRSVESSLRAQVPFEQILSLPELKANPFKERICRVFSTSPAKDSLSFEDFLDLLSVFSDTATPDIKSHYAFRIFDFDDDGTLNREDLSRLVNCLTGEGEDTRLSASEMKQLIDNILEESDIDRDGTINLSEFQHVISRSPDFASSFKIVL

CC(C)(Cc1c[nH]c2ccccc12)NCC(O)COc1ccccc1C#N (stereo not given)
inactive: all assays above

NC(=O)c1ccccc1O
inactive: all assays above

CC(C)(C)NCC(O)COc1cccc2c1C[C@H](O)[C@H](O)C2 (stereo not given in full)
inactive: all assays above

O=C1C(O)=C(O)C(=O)C(O)=C1O
inactive: all assays above

Cc1cccc(C)c1NC(=O)c1ccccc1C(=O)O
inactive: all assays above

CO[C@H]1C=CO[C@@]2(C)Oc3c(C)c(O)c4c(O)c(c(/C=N/N5CCN(C)CC5)c(O)c4c3C2=O)NC(=O)/C(C)=C\C=C[C@H](C)[C@H](O)[C@@H](C)[C@@H](O)[C@@H](C)[C@H](OC(C)=O)[C@@H]1C
inactive: all assays above

N#C/C(=C1\SCC(c2ccccc2Cl)S1)n1ccnc1 (stereo not given)
inactive: all assays above

COc1ccc(-c2cc(C(F)F)nn2-c2ccc(S(N)(=O)=O)cc2)cc1F
inactive: all assays above

CC(=O)NC(=O)c1ccccc1O
inactive: all assays above

OC[C@H]1O[C@@H]2O[C@H]3[C@H](O)[C@@H](O)[C@@H](O[C@H]4[C@H](O)[C@@H](O)[C@@H](O[C@H]5[C@H](O)[C@@H](O)[C@@H](O[C@H]6[C@H](O)[C@@H](O)[C@@H](O[C@H]7[C@H](O)[C@@H](O)[C@@H](O[C@H]8[C@H](O)[C@@H](O)[C@@H](O[C@H]1[C@H](O)[C@H]2O)O[C@@H]8CO)O[C@@H]7CO)O[C@@H]6CO)O[C@@H]5CO)O[C@@H]4CO)O[C@@H]3CO
inactive: all assays above
